# Assay results reported in publication PMC4336329 (PLoS ONE, 2015).
# The campaign covered roughly 310,000 compounds. About 14,000 (4.5%) showed an effect of 50% or more. Effects have a minus sign here. The full list was thinned out, with strong results kept by preference.
# Biological target: human ether-à-go-go-related gene (hERG) potassium channel (human, UniProt Q12809)
# Experiment: primary screen, population patch clamp on CHO cells stably expressing hERG; higher = less effect of the substance
# 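Further: peak tail current of the secondary pulse compared with the same well before compound.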
# Sequence of human ether-à-go-go-related gene (hERG) potassium channel (Q12809 whole entry, looked up): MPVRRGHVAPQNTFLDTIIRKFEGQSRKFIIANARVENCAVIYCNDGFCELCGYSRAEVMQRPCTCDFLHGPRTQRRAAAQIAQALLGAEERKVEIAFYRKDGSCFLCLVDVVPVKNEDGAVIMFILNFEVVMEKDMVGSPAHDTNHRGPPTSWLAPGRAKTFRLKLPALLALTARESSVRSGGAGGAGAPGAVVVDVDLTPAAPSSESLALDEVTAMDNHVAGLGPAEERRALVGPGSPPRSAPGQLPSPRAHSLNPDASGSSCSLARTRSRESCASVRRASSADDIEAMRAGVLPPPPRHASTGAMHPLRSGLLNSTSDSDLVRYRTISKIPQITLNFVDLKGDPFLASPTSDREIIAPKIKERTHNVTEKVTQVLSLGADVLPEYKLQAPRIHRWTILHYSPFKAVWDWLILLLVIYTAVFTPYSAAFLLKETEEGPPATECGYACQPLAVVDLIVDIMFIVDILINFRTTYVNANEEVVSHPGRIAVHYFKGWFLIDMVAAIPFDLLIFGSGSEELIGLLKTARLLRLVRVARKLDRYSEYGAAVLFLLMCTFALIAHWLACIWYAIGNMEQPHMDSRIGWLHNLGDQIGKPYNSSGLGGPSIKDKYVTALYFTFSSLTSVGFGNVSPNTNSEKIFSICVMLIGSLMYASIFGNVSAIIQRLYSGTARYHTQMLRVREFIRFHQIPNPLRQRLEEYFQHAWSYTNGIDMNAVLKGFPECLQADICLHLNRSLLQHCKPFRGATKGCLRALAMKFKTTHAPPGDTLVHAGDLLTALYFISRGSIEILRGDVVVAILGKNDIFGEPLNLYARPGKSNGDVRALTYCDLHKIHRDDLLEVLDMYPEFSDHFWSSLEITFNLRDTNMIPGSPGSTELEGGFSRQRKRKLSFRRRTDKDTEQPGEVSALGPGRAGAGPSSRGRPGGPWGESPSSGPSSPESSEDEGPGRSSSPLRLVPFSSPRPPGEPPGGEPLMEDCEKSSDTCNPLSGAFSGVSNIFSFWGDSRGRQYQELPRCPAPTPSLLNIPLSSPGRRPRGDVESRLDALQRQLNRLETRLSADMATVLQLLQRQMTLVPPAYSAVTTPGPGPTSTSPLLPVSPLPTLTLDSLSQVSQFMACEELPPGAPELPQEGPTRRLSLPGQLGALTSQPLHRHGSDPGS
row,SMILES,"hERG current change (%, negative = inhibition) at 10uM"
1,Cc1cccc(CNC(=O)c2ccc3c(c2)N(C)CCS3)c1,-59.4%
2,O=C(COc1ccccc1)N(Cc1nnc(-c2ccccc2Cl)o1)C1CC1,-15%
3,CCOC(=O)c1c(C)oc2ccc(NS(=O)(=O)c3cccs3)cc12,6.47%
4,O=C(CCN1CCN(c2ccccc2)CC1)Nc1nccs1,-9.77%
5,CN1CCN(c2ccccc2NC(=O)Cc2cn(C)c3ccccc23)CC1,-59.5%
6,CCCNC(=O)C(Cc1cccc(C#N)c1)NC(=O)c1cccc([N+](=O)[O-])c1 (centres unmarked),-10.2%
7,Cc1ccc(-c2cc(C(=O)N3CCCc4ccccc43)no2)cc1,-75.6%
8,CCCCNCc1cc(Br)c(OCC(=O)NCc2ccccc2)c(OC)c1.Cl,-39.4%
9,Cc1cccc(NC(=O)c2ccc(Cl)c(S(=O)(=O)N3CCCCCC3)c2)n1,-25.1%
10,Cc1ccc(-n2cc(CNCC3CC(=O)N(C4CC4)C3)c(-c3cccc(C)c3)n2)cc1 (centres unmarked),-71.9%
11,COc1cccc(NC(=O)N(Cc2cc3cc(C)cc(C)c3[nH]c2=O)CC2COCCO2)c1 (centres unmarked),4.85%
12,COc1ccccc1/C=C1\SC(=O)N(CC(=O)NCCCn2ccnc2)C1=O,-3.76%
13,COc1ccc(/C=N\NC(=O)c2ccccc2[N+](=O)[O-])cc1COc1c(F)c(F)c(F)c(F)c1F,8.06%
14,Cc1ccnc(NC(=O)c2ccc(Cl)c(S(=O)(=O)N3CCCCC3)c2)c1,-79.1%
15,CN1C[C@@H]2C(c3ccc(Cl)nc3)C3(c4ccccc4)CC2(C3)[C@H]1c1ccccc1 (some centres unmarked),-43.1%
16,CCCN1CCN(CCCNC(=O)Cn2nc(-c3ccccc3)ccc2=O)CC1,-22.2%
17,Cc1ccc2occ(C(c3nnnn3C3CCCC3)N3CCN(C(=O)c4ccco4)CC3)c(=O)c2c1 (centres unmarked),-45.7%
18,CCC(C)NC(=O)c1ccc(C(=O)c2ccccc2)cc1 (centres unmarked),12.7%
19,Cc1c(CN(C)C(=O)c2nn(C)cc2[N+](=O)[O-])cnn1C,8.63%
20,CN1CCN(Cc2nc3ccccc3n2C)CC1CCO (centres unmarked),3.83%
21,CCOC(=O)C1CCN(C(=O)CN(c2ccc3c(c2)OCCO3)S(C)(=O)=O)CC1,-4.03%
22,COc1ccc(Cl)cc1NC(=O)COC(=O)C1CCCCC1,7.15%
23,COc1cccc(N2CCN(C3CC(=O)N(c4ccc(Cl)c(Cl)c4)C3=O)CC2)c1 (centres unmarked),-0.0262%
24,CN(C)CCN(CC1CCCN(Cc2ccccc2F)C1)C(=O)Cc1c(F)cccc1F (centres unmarked),-9.05%
25,C=CCN1C(=O)NC(c2ccccc2)(C(F)(F)F)S/C1=C(\C#N)c1nnc(N2CCOCC2)n1-c1ccccc1 (centres unmarked),-19.4%

row,SMILES,"hERG current change (%, negative = inhibition) at 10uM"
1,COc1cccc(C(=O)C2CCCN(Cc3ccc(OC)c(Cn4cncn4)c3)C2)c1 (centres unmarked),-58.6%
2,COc1ccc([C@@H]2C[C@@H](c3ccccc3)Oc3c(C)ccc(C(C)C)c32)cc1,13.3%
3,COc1cc(C(=O)OCCC(C)C)cc(OC)c1O,-1.55%
4,COC(=O)COc1cccc2c(=O)n(CC(=O)NCc3ccc(F)cc3)ccc12,1.82%
5,CCN1CCN(Cc2nc3c(c(=O)[nH]c(=O)n3C)n2Cc2ccccc2Cl)CC1,14.8%
6,Cc1ccc(C)c2[nH]c(=O)c(CN(CCCN(C)C)C(=O)NCc3ccccc3)cc12,-52.2%
7,FC(F)(F)c1ccc2nnc(-c3c(Cl)cccc3Cl)n2c1,-4.48%
8,COC(=O)c1ccc(N2CCN(C)CC2)c(NC(=O)c2ccc(Br)o2)c1,-55.8%
9,CCOC(=O)C1(Cc2cccc(OC)c2)CCN(Cc2ccon2)CC1,1.68%
10,Cc1ccc(S(=O)(=O)N(C)c2ccccc2)cc1,-11.8%
11,COc1ccc(CNC(=O)c2cc(-c3ccccc3O)n[nH]2)cc1,5.51%
12,CCN(CC)C(=O)OCc1c(-c2ccccc2)ncc2ccccc12,-25.5%
13,CC(C)CN1CCC(=O)N([C@H](CSc2ccc(Br)cc2)c2ccccc2)CC1,-63.9%
14,CC1CCN(CCCNC(=O)c2cc3c(Cl)nc4ccccc4c3s2)CC1,-66.2%
15,Fc1ccccc1-c1nc(NCCCN2CCOCC2)c2ccccc2n1,-45.9%
16,CCOc1ccccc1-n1nnnc1SCC(=O)NCc1ccco1,5.25%
17,O=C(Nc1ccc2[nH]c(=O)[nH]c2c1)C(F)(F)F,14.9%
18,O=C(NCc1cccnc1)C1CCN(C(=O)c2ccc(Cl)cc2Cl)CC1,-10.8%
19,O=C(c1ccccc1[N+](=O)[O-])N1CCN(Cc2ccc3c(c2)OCO3)CC1,-13.4%
20,COc1ccc(N2CC(C(=O)Nc3ccc(S(=O)(=O)N4CCOCC4)cc3)CC2=O)cc1 (centres unmarked),13.4%
21,COc1ccc(CNC(=O)COC(=O)c2n[nH]c3ccccc23)cc1,7.27%
22,Cc1ccc(S(=O)(=O)CCC(=O)c2ccc(F)cc2)cc1,8.7%
23,COc1ccc2c(CC(=O)OCC(=O)NC(N)=O)coc2c1,0.524%
24,COc1ccc2c(c1)[nH]c1c(=O)n(/N=C/c3ccc(OC)c(CN4CCCC4)c3)cnc12,-71.1%
25,COc1cc2c(c(OC)c1OC)-c1c(cc(OC)c(OC)c1OC)C[C@](C)(O)[C@@H](C)C2,-73.7%
